Test results published in the supplement of paper PMC12645437, “Orthogonal IMiD-Degron Pairs Induce Selective Protein Degradation in Cells” (ACS Chemical Biology, 2025).
In all, about 8,300 sequences were measured (“log2 fold change of degron read counts, EGFP-low vs EGFP+ sorted cells (limma voom), compound-induced degradation”: median about -1.1, highest 2% from about 3.2 on). The sample as a whole holds a higher share of the highest values than the screen did.

T1: CRBN, Q96SW2
T1 chain: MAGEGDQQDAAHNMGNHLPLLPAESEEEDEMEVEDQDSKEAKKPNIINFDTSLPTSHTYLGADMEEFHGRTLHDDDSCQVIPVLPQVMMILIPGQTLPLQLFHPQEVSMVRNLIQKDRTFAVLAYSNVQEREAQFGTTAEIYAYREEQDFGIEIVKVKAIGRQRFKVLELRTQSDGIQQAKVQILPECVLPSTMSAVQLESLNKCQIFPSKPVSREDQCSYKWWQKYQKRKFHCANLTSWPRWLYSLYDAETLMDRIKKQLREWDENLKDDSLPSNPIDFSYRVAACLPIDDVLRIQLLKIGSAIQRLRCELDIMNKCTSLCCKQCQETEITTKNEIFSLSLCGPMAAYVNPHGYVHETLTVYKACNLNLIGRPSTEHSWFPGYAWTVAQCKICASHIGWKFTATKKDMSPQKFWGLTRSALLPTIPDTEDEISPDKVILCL


Molecular target: T1, CRBN, Q96SW2
Assay: log2 fold change of degron read counts, EGFP-low vs EGFP+ sorted cells (limma voom), compound-induced degradation; higher = more compound-induced degradation of the degron-EGFP fusion; degrons are variants of IKZF1/3 zinc finger 2; compound dose not given here
Details: Jurkat, 18 h
[1] = compound: compound 19 (5-tert-butyl-thalidomide)
[2] = compound: compound 22 (5-morpholino-thalidomide)
[3] = compound: compound 33 (diphenyl IMiD analogue)
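Note: pooled lentiviral library of zinc finger degron-EGFP fusions in mCherry-positive Jurkat cells, FACS-sorted after compound exposure, with degron abundance counted by next-generation sequencing.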

| Sequence | log2 fold change of degron read counts [1] | log2 fold change of degron read counts [2] | log2 fold change of degron read counts [3] | log2 fold change of degron read counts (compound: thalidomide) |
| --- | --- | --- | --- | --- |
| LDCNQCGFQCTQKGNLLRHIKL [46L_47D_49N_50Q_52G_53F_54Q_55C_67L_, Q9UKT9] | -2.46 | -2.61 | -2.96 | -1.93 |
| FICPVCGATFTQKGNLLRHIKL [46F_47I_49P_50V_52G_53A_54T_55F_67L_, Q9UKT9] | -1.38 | 1.38 | 1.48 | 1.83 |
| FKCEICGHHFTQKGNLLRHIKL [46F_47K_49E_50I_52G_53H_54H_55F_67L_, Q9UKT9] | -3.82 | -3.97 | -3.56 | -3.72 |
| FNCNQCGRPFTQKGNLLRHIKL [46F_47N_49N_50Q_52G_53R_54P_55F_67L_, Q9UKT9] | -1.93 | -2 | -2.66 | -2.05 |
| FVCPQCGAMFTQKGNLLRHIKL [46F_47V_49P_50Q_52G_53A_54M_55F_67L_, Q9UKT9] | -2.14 | -0.591 | 0.3 | -0.862 |
| FECPQCGAFFTQKGNLLRHIKL [46F_47E_49P_50Q_52G_53A_54F_55F_67L_, Q9UKT9] | -2.8 | -3.69 | -1.82 | -1.91 |
| FECDQCGAAFTQKGNLLRHIKL [46F_47E_49D_50Q_52G_53A_54A_55F_67L_, Q9UKT9] | -1.3 | -3.38 | -1.76 | -1.6 |
| FTCEQCGACFTQKGNLLRHIKL [46F_47T_49E_50Q_52G_53A_54C_55F_67L_, Q9UKT9] | -1.75 | -1.02 | 0.816 | 0.182 |
| FWCPQCGAVFTQKGNLLRHIKL [46F_47W_49P_50Q_52G_53A_54V_55F_67L_, Q9UKT9] | -0.18 | 1.02 | 0.693 | -0.596 |
| FYCEICGAMFTQKGNLLRHIKL [46F_47Y_49E_50I_52G_53A_54M_55F_67L_, Q9UKT9] | 3.62 | 3.42 | 2.55 | 0.91 |
| FTCEICGAMFTQKGNLLRHIKL [46F_47T_49E_50I_52G_53A_54M_55F_67L_, Q9UKT9] | 0.136 | 0.966 | 1.62 | 1.82 |
| FICEICGAMFTQKGNLLRHIKL [46F_47I_49E_50I_52G_53A_54M_55F_67L_, Q9UKT9] | -0.357 | 1.35 | 2.3 | 2.13 |
| FACPQCGAAFTQKGNLLRHIKL [46F_47A_49P_50Q_52G_53A_54A_55F_67L_, Q9UKT9] | 1.65 | -0.791 | 0.0272 | -1.04 |
| FCCEVCGAGFTQKGNLLRHIKL [46F_47C_49E_50V_52G_53A_54G_55F_67L_, Q9UKT9] | 3.35 | 1.74 | 1.47 | 1.17 |
| FLCEVCGAGFTQKGNLLRHIKL [46F_47L_49E_50V_52G_53A_54G_55F_67L_, Q9UKT9] | 2.28 | -0.0355 | 1.42 | 1.08 |
| FGCEVCGAGFTQKGNLLRHIKL [46F_47G_49E_50V_52G_53A_54G_55F_67L_, Q9UKT9] | 1.93 | -0.105 | 0.538 | -0.636 |
| FACEVCGAGFTQKGNLLRHIKL [46F_47A_49E_50V_52G_53A_54G_55F_67L_, Q9UKT9] | 3.4 | 1.13 | -0.271 | 0.383 |
| FECEVCGAGFTQKGNLLRHIKL [46F_47E_49E_50V_52G_53A_54G_55F_67L_, Q9UKT9] | 1.72 | -1.52 | 0.852 | 1.21 |
| FICEVCGAGFTQKGNLLRHIKL [46F_47I_49E_50V_52G_53A_54G_55F_67L_, Q9UKT9] | -0.137 | 2.66 | 2.12 | 2.56 |
| FRCEVCGAGFTQKGNLLRHIKL [46F_47R_49E_50V_52G_53A_54G_55F_67L_, Q9UKT9] | 2.66 | 2.02 | 2.33 | 1.57 |
| FFCEVCGAGFTQKGNLLRHIKL [46F_47F_49E_50V_52G_53A_54G_55F_67L_, Q9UKT9] | 3.65 | 2.72 | 1.51 | 0.512 |
| FHCEVCGAGFTQKGNLLRHIKL [46F_47H_49E_50V_52G_53A_54G_55F_67L_, Q9UKT9] | 3.18 | 1.07 | 2.01 | -0.276 |
| FYCEVCGAGFTQKGNLLRHIKL [46F_47Y_49E_50V_52G_53A_54G_55F_67L_, Q9UKT9] | 3.31 | 3.22 | 2.6 | 0.445 |
| FQCEVCGAGFTQKGNLLRHIKL [46F_47Q_49E_50V_52G_53A_54G_55F_67L_, Q9UKT9] | 2.45 | 1.65 | 1.38 | 3.21 |
| FDCEVCGAGFTQKGNLLRHIKL [46F_47D_49E_50V_52G_53A_54G_55F_67L_, Q9UKT9] | 1.18 | -1.45 | -1.35 | -0.721 |
| FGCPQCGALFTQKGNLLRHIKL [46F_47G_49P_50Q_52G_53A_54L_55F_67L_, Q9UKT9] | 0.741 | -1.93 | 1.28 | -2.08 |
| FSCDICGAKFTQKGNLLRHIKL [46F_47S_49D_50I_52G_53A_54K_55F_67L_, Q9UKT9] | 1.91 | 1.04 | -1.63 | 0.394 |
| FRCPVCGAVFTQKGNLLRHIKL [46F_47R_49P_50V_52G_53A_54V_55F_67L_, Q9UKT9] | -1.2 | -0.699 | 1.54 | 1.18 |
